{"source": "ChEMBL document CHEMBL3988442", "about": "“University of Dundee, Small-Polar-MMV Screening Library” (2021)", "note": "The whole screen tested about 48,000 compounds, of which about 13,000 (27%) showed an effect of 50% or more. This is one part of the list."}
{"tested_on": "Wolbachia pipientis", "assay": "Anti-Wolbachia Cell-Based Screen", "type": "functional", "design": "scale not given: in the data most compounds retested in dose-response had high values", "conditions": "5 µM", "units": {"Percent Effect": "%"}}
{"smiles": "Cc1c(C(=O)NCC(C)(C)S(C)(=O)=O)cccc1-c1ccccn1", "Percent Effect": 90.41}
{"smiles": "Cc1cc2nc(C(C)C)cc(NCCNc3ncccc3C)n2n1", "Percent Effect": 112.1}
{"smiles": "Cc1nc(CN2CCC(CNC(=O)C3CCOC3)CC2)oc1C", "note": "(stereo not drawn)", "Percent Effect": -1.518}
{"smiles": "O=C(c1ccccc1)N1CCO[C@@H]2CN(Cc3ccc[nH]3)C[C@@H]2C1", "Percent Effect": 106.1}
{"smiles": "CCc1noc(C)c1C(=O)N1C[C@H](NS(C)(=O)=O)[C@@H](C2CC2)C1", "Percent Effect": 7.684}
{"smiles": "Cc1cc(-c2ccc(=O)n(C3CCN(C(=O)C4CCC4)CC3)n2)c(C)o1", "Percent Effect": 91.93}
{"smiles": "Cc1nc(CN(C)C2CCN(CCCOc3ccc(F)cc3)C2)no1", "note": "(stereo not drawn)", "Percent Effect": 112.3}
{"smiles": "CCOC(=O)N1CC(C)=C(C)CN1C(=O)Nc1ccc(Cl)c(Cl)c1", "Percent Effect": 122.4}
{"smiles": "CC(C)c1ccc(/C=C/CC(=O)NC2CCS(=O)(=O)CC2)cc1", "Percent Effect": -29.94}
{"smiles": "Cc1nc(N)ncc1C(=O)N1CCCC1(C)C(=O)N(C)C", "note": "(stereo not drawn)", "Percent Effect": 88.37}
{"smiles": "CN(Cc1cccnc1)C1CC2(CCN(c3ncc(F)cn3)CC2)C1.O=C(O)C(F)(F)F.O=C(O)C(F)(F)F", "Percent Effect": -6.301}
{"smiles": "O=C(O)CCc1cn(C2CCN(c3ncccc3Cl)CC2)nn1", "Percent Effect": -1.723}
{"smiles": "COc1ccc(CN2CC[C@@H]3CN(S(C)(=O)=O)CCO[C@@H]3C2)cc1.O=C(O)C(F)(F)F", "Percent Effect": 4.247}
{"smiles": "CC(=O)N(Cc1noc(C2CC2)n1)C1CCN(Cc2nccn2C)C1", "note": "(stereo not drawn)", "Percent Effect": 3.362}
{"smiles": "COc1ccc(CN2C[C@@H]3CCCO[C@@H]3[C@H](NC(=O)CC3CC3)C2)cc1", "Percent Effect": -5.236}
{"smiles": "N#Cc1cn[nH]c1NCc1cc(I)cc(I)c1O", "Percent Effect": 96}
{"smiles": "O=C(Nc1ccc(-c2cscn2)cc1)C1CCCN(Cc2ccon2)C1", "note": "(stereo not drawn)", "Percent Effect": -5.748}
{"smiles": "CN(Cc1ncnn1C)C(=O)Nc1ccc(OC(F)F)cc1", "Percent Effect": -14.3}
{"smiles": "COc1ncc(C(=O)N2CCC(c3nc(C)n4ccsc34)CC2)cn1", "Percent Effect": 120.4}
{"smiles": "Cc1ccsc1C(=O)N1CCC(Nc2cccnc2)CC1", "Percent Effect": 82.28}
{"smiles": "O=C(c1cc(F)ccc1F)C1CCN(C(=O)c2ccccn2)CC1", "Percent Effect": 7.01}
{"smiles": "COCCN1CCc2ncnc(OC(C)C)c2CC1.O=C(O)C(F)(F)F", "Percent Effect": 107.2}
{"smiles": "CCc1cnc(C)nc1N1CCS(=O)(=O)CC1", "Percent Effect": 16.32}
{"smiles": "O=C(CCc1cc(O)no1)N1CCCC(COc2ccccc2F)C1", "note": "(stereo not drawn)", "Percent Effect": -3.381}
{"smiles": "CN(CCC(F)(F)F)Cc1nc2ccccc2c(=O)[nH]1", "Percent Effect": -3.599}
{"smiles": "Cc1cc(CN2CCN(c3nn4cc(C)nc4s3)CC2)on1", "Percent Effect": 9.459}
{"smiles": "Cc1cccc(C2(C(=O)NS(=O)(=O)c3cnn(C)c3)CCCC2)c1", "Percent Effect": -9.611}
{"smiles": "CCC(CO)N(Cc1ccco1)C(=O)c1ccccc1NC", "note": "(stereo not drawn)", "Percent Effect": -1.044}
{"smiles": "CCCC(=O)NC(Cc1ccc(C)cc1)c1ccccn1", "note": "(stereo not drawn)", "Percent Effect": -7.589}
{"smiles": "CC(=O)N1N=C(c2cccs2)OC1C(=O)Nc1ccccc1", "note": "(stereo not drawn)", "Percent Effect": 103.8}
{"smiles": "Cc1ccc(CN2CCn3cc(CN4CCN(C)CC4)nc3C2)cc1.O=C(O)C(F)(F)F.O=C(O)C(F)(F)F.O=C(O)C(F)(F)F", "Percent Effect": 108}
{"smiles": "NC(=O)C1CCCN1CCCc1ccc(Cl)cc1", "note": "(stereo not drawn)", "Percent Effect": -0.6682}
{"smiles": "Cc1noc(C(C)C)c1C(=O)NS(=O)(=O)c1cccnc1", "Percent Effect": -12.13}
{"smiles": "CCc1noc(CN(C)C2CCN(c3sccc3C#N)C2=O)n1", "note": "(stereo not drawn)", "Percent Effect": 0.9243}
{"smiles": "O=C(O)C(F)(F)F.O=S(=O)(C1CC1)N1CC[C@@H]2[C@@H]1CCN2Cc1cccs1", "Percent Effect": 10.91}
{"smiles": "CC(C)(CC(=O)N(CC(N)=O)C1CCCC1)c1ccccc1", "Percent Effect": -10.15}
{"smiles": "c1ccc(CN2CCC(NCCSc3cnn[nH]3)C2)cc1", "note": "(stereo not drawn)", "Percent Effect": -16.66}
{"smiles": "Cc1cccc2c(CCNC(=O)[C@H](N)c3ccccc3)c[nH]c12", "Percent Effect": -3.898}
{"smiles": "CC(C)[C@H]1CN(CCS(C)(=O)=O)C[C@@H]1NC(=O)c1ccc(=O)[nH]c1", "Percent Effect": -6.33}
{"smiles": "CCN1CCCC1CN(Cc1ccon1)CC1CCN(CCOC)CC1", "note": "(stereo not drawn)", "Percent Effect": 1.475}
{"smiles": "COc1cc(CN2CCCC2)ccc1Oc1ncccc1C(F)(F)F", "Percent Effect": 26.33}
{"smiles": "CS(=O)(=O)NCCCN1CCCCC1c1cc2ccccc2[nH]1", "note": "(stereo not drawn)", "Percent Effect": 5.136}
{"smiles": "NC(=O)C(NCCc1ccc(Cl)s1)c1ccccc1", "note": "(stereo not drawn)", "Percent Effect": 0.1259}
{"smiles": "Cc1c[nH]c(CN(C)C(=O)c2ccc(CSc3nnc[nH]3)o2)n1", "Percent Effect": -3.87}
{"smiles": "Cc1nc(N2CCC3(CCCN(C(C)C)C3=O)C2)c2sccc2n1", "note": "(stereo not drawn)", "Percent Effect": -8.987}
{"smiles": "Cc1nc(C)n(CC2CN(CCc3ccccc3Cl)CCO2)n1", "note": "(stereo not drawn)", "Percent Effect": -35.87}
{"smiles": "Cc1ccn(CCNc2ncnc3c2CCN(c2cnccn2)CC3)n1", "Percent Effect": 7.115}
{"smiles": "Cc1nccc(C2CN(S(=O)(=O)N(C)C)C2)n1", "Percent Effect": 92.05}
{"smiles": "CCNC(=O)NC(=O)CNC(C)(CC)c1nc(C)cs1", "note": "(stereo not drawn)", "Percent Effect": 6.164}
{"smiles": "Cn1ccnc1CN1C(=O)CO[C@H]2CN(Cc3ccccc3O)C[C@H]21", "Percent Effect": -13.53}
{"smiles": "CN(Cc1nccs1)c1nc(-c2ccccn2)nc2c1CCNCC2", "Percent Effect": -16.23}
{"smiles": "CCN(CC)C(=O)c1nnn(-c2ccc(C)cc2)c1C1CC1", "Percent Effect": -3.028}
{"smiles": "CC(C)N(CC(N)=O)Cc1csc(Cc2ccccc2)n1", "Percent Effect": -4.617}
